From PubChem BioAssay
Pol eta inh-1: DNA polymerase eta (human) inhibition. recombinant Pol eta, fluorescent DNA replication assay. 1.2% of 390,000 active. Potency, µM (top dose mostly 114 µM), for inactives: top-dose activity change, negative = inhibition, most hits filed as inhibitors. Q9Y253; further: on the % scale 0 is the no-effect control and ±100 the full control effect
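Fluorescent replication assay: 50 nM final substrate added after a 15 min room-temperature compound preincubation with 10 nM enzyme. Signal taken at 0 min and again at 10 min.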
Pol iota inh: blocks human DNA polymerase iota activity. AID 588590. Potency, µM (doses to about 115 µM), for inactives: at the top dose activity, negative = inhibition, actives largely listed as inhibitors. Q9UNA4. Pol iota fluorescent replication assay, 10 min. 1% of 390,000 active
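Fluorescent replication assay read twice, at 0 min and 10 min after adding 50 nM (final) substrate. Enzyme (10 nM) and compounds were first incubated 15 min at room temperature; enzyme-free buffer wells were negative controls.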
WRN inhibitor: WRN helicase (human) inhibition; Q14191; WRN helicase unwinding, fluorescent forked duplex, kinetic; Potency, µM (doses to about 114 µM), inactives show at the highest dose activity change, negative = inhibition, actives largely listed as inhibitors; 0.46% of 360,000 active; further: on the % scale 0 is the no-effect control and ±100 the full control effect; nearly all actives have a fitted effect of over 55% in size
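WRN at 20 nM final preincubated with compound 15 min at room temperature; reaction started with 100 nM fluorophore/quencher forked duplex oligonucleotide and 2 mM ATP final. Unwinding followed kinetically by red fluorescence (ex 525, em 598 nm).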
Pol kappa inh-1: inhibitors of human DNA polymerase kappa. Potency, µM (top dose mostly 107 µM), without a hit: at the highest dose activity, negative = inhibition, hits mostly inhibitors. 0.53% of 400,000 active. purified Pol kappa, fluorescent DNA synthesis assay, 10 min. AID 588579. Q9UBT6; further: on the % scale 0 is the no-effect control and ±100 the full control effect
Target sequence (Q9UBT6 whole entry, looked up): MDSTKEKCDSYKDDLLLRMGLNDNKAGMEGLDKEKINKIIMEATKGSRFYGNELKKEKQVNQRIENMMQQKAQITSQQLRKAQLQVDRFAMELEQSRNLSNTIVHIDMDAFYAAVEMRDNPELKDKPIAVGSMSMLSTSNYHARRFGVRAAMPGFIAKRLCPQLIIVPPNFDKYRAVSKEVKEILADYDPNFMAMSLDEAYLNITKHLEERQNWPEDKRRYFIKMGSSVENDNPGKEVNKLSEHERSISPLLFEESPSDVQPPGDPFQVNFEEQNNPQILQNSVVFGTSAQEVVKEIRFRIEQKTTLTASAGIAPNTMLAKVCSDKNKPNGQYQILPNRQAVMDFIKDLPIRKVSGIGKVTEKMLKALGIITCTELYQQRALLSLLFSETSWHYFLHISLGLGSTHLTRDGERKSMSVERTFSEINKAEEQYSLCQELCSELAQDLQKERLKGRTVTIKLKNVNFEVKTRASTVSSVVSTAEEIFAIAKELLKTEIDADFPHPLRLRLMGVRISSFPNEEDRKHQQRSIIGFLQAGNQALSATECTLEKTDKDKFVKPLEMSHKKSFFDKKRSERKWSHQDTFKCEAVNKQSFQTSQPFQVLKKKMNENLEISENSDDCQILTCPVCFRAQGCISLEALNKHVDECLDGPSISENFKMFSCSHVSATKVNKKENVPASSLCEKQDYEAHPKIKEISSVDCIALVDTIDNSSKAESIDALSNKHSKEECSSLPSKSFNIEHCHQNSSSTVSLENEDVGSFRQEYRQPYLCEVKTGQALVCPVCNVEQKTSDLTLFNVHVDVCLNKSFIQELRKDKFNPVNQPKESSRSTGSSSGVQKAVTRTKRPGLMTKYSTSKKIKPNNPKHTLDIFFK
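10 nM Pol kappa was preincubated with compounds for 15 min at room temperature. Reaction started with 50 nM (final) substrate. Fluorescence read kinetically at 0 and 10 min.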
POLB inh: blocks human DNA polymerase beta activity; Pol beta primer extension/strand displacement, fluorescence kinetic; Potency, µM (top dose mostly 114 µM), for inactives: at the top dose activity change, negative = inhibition, usual class: inhibitors; 1.3% of 340,000 active; AID 485314; further: on the % scale 0 is the no-effect control and ±100 the full control effect
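Pol beta (10 nM) and compounds were preincubated 15 min at room temperature, then 50 nM substrate (final) started primer extension/strand displacement. Reads were taken at 0 and 10 min; concentration-response data were fitted to a four-parameter Hill equation.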
PGK validate: blocks T. brucei phosphoglycerate kinase; 79% of 500 active; AID 686980; TbPGK coupled GAPDH assay, Kinase-Glo luminescence; shares compounds with Pol kappa inh-1; Potency, µM (top dose mostly 57.5 µM), for the others: top-dose activity change, negative = inhibition, actives largely listed as inhibitors; further: on the % scale 0 is the no-effect control and ±100 the full control effect; nearly all actives have a fitted effect of over 65% in size
POLI cherry-pick: Human Pol iota inhibitor confirmatory assay; shares compounds with Pol kappa inh-1; Pol iota primer extension, TAMRA/BHQ fluorescence; Potency, µM, actives largely listed as inhibitors; 77% of 1,500 active
Pol kappa inh-2: confirmation of human DNA polymerase kappa inhibitors; purified Pol-kappa, fluorescent strand-displacement substrate; Potency, µM, actives largely listed as inhibitors; 76% of 920 active; shares compounds with Pol eta inh-1
Pol eta inh-2: Pol eta (human) inhibition, cherry-pick confirmation; Pol eta primer extension, TAMRA/BHQ fluorescence, 10 min; shares compounds with Pol eta inh-1; Potency, µM, hits mostly inhibitors; 64% of 2,600 active
* = called active by the depositor; ! = not confirmed by another sample; [ ] = remark or other dose. A selection: hits, their analogues and other compounds. The true share with any hit is near 2.3%. The call rests on the fitted dose curve; in most records, active means well fitted curve in the direction sought with a large enough effect; inconclusive means small, poorly fitted or top-dose-only effect, or another doubt; inactive means no such curve, though single readings can be large; an effect the other way counts as inactive or inconclusive. Potency means the concentration at half of the fitted maximal effect.

`O=[N+]([O-])c1ccc(C=NNC(=S)Nc2ccc(F)cc2)cc1` gave Pol eta inh-1 -13%, Pol iota inh 17%, WRN inhibitor -2% and Pol kappa inh-1 6%.
`COc1cc2c(C#N)c(N3CCCC3)nc(N)c2c(N)n1` gave Pol eta inh-1 22µM*, Pol iota inh 8.9µM*!, WRN inhibitor inconclusive, Pol kappa inh-1 inconclusive, POLB inh inconclusive, POLI cherry-pick 38* and Pol eta inh-2 24*.
For O=C(O)c1ccc(N2C(=O)c3cccc4c(C(=O)O)ccc(c34)C2=O)cc1 the results were Pol eta inh-1 3.5µM*, Pol iota inh 8.9µM*, WRN inhibitor 50µM*, Pol kappa inh-1 20µM*, POLB inh 6.3µM*, PGK validate 16µM*, POLI cherry-pick 15* and Pol eta inh-2 3.4*.
Screening NN=C1c2ccccc2C(=O)C1C(=O)C(c1ccccc1)c1ccccc1 (centres undefined) returned Pol eta inh-1 inconclusive, Pol iota inh 40µM*, WRN inhibitor 50µM*, Pol kappa inh-1 22µM*, POLI cherry-pick 75*, Pol kappa inh-2 17* and Pol eta inh-2 85*.
O=[N+]([O-])c1ccc(CNc2ccc(F)cc2)s1 was read as Pol eta inh-1 -10%, Pol iota inh 49%, WRN inhibitor -33%, Pol kappa inh-1 0% and POLB inh -9%.
`N#Cc1c(-c2ccccc2)cc(-c2ccccc2)nc1SCC(=O)Nc1ccc(Cl)cc1` gave Pol eta inh-1 -7%, Pol iota inh -6%, Pol kappa inh-1 -12% and POLB inh 0%.
Screening COc1ccc(C(=O)c2sc3nc(-c4ccccc4)ccc3c2N)cc1OC returned Pol eta inh-1 inconclusive, Pol iota inh inconclusive, WRN inhibitor inconclusive, Pol kappa inh-1 inconclusive, POLB inh 13µM*, POLI cherry-pick inconclusive and Pol eta inh-2 67*.
O=C(CSc1nc(-c2ccc(F)cc2)nc2c1Cc1ccccc1O2)Nc1ccc(C(=O)O)cc1 was read as Pol eta inh-1 inconclusive, Pol iota inh 1.4µM*, WRN inhibitor inconclusive, Pol kappa inh-1 inconclusive, POLB inh 4.5µM*, PGK validate 2.1µM*, POLI cherry-pick 7.5* and Pol kappa inh-2 7.5*.
Screening COc1ccc(/C=C2/CCc3ccccc3C2=O)cc1OC returned Pol eta inh-1 -24%, Pol iota inh 11%, WRN inhibitor -8%, Pol kappa inh-1 -14% and POLB inh 0%.
Screening O=C(NC1CC1)C1CCN(S(=O)(=O)c2cc([N+](=O)[O-])ccc2Cl)CC1 returned Pol eta inh-1 13µM*, Pol iota inh 10µM*, WRN inhibitor inconclusive, Pol kappa inh-1 50µM*, POLI cherry-pick 30*, Pol kappa inh-2 19* and Pol eta inh-2 inconclusive.
Screening Cn1c(SCC(=O)Nc2nncs2)nnc1C1CC1 returned Pol eta inh-1 22µM*, Pol iota inh inconclusive, WRN inhibitor inconclusive, Pol kappa inh-1 inconclusive, POLB inh 6.3µM*, POLI cherry-pick 38* and Pol eta inh-2 30*.
For O=C(Nc1nnc(Cc2ccccc2)s1)C1CCN(C(=O)c2cccs2)CC1 the results were Pol iota inh 26% and Pol kappa inh-1 -16%.
